Screen size: about 2,500 compounds; about 2,100 (84%) were called active.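 Rule for the calls: active = toxic compounds, whose cell viability fell below 70% of untreated control cells; inactive = the rest.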 The set was probably picked from earlier hits. The list is a sample of the results. Potency and affinity values are given separately.
Assay: viability of uninfected HEp-2 cells – cell-based, HTS, cytotoxicity control for RSV inhibitor project, dose response (AID 2410);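 note: cells exposed to compound for six days before readout; 100% = median signal of untreated cell control wells on each plate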
Settings: HEp-2 viability, luminescence, cytotoxicity counter-screen; series mostly up to 50 µM; viability: at the top concentration

Row | Compound | viability
1 | CCOc1cc(/C=N/O)cc(Br)c1OCc1ccc(Cl)cc1 | 95.8% (inactive)
2 | COc1ccc(OC)c(-n2c(SCC(=O)NCc3ccco3)nnc2-c2c[nH]c3ccccc23)c1 | 70.7% (inactive)
3 | O=c1[nH]c(/C=C2\C=Nc3ccccc32)c(O)n1Cc1ccccc1F | 90.2% (inactive)
4 | COc1ccc(-c2nc[nH]c2[N+](=O)[O-])cc1 | 94.2% (inactive)
5 | C=CCN1C(=O)N(/C=C/C)c2cccc3cccc1c23 | 96.3% (inactive)
6 | CCOC(=O)C1=C(C)N=c2s/c(=C/c3ccc(OCC(=O)O)c(OC)c3)c(=O)n2C1c1ccc(Cl)cc1 (stereo unspecified) | 76.8% (inactive)
7 | CCCC(c1nnnn1CC(=O)OCC)N(Cc1cc2c(C)cc(C)cc2[nH]c1=O)C1CCCC1 (stereo unspecified) | 119% (inactive)
8 | CC(=O)Nc1ccc2c(CSc3nnc(N)s3)cc(=O)oc2c1 | 120% (inactive)
9 | COc1ccc(NC2c3ncccc3C(=O)N2Cc2cccs2)cc1 (stereo unspecified) | 83.8% (inactive)
10 | C=CCSc1nnc2nc3c(nn12)c1cc(C)ccc1n3CC=C | 76.7% (inactive)
11 | c1csc(-c2nn3c(Cn4cnc5ccccc54)nnc3s2)c1 | 85.1% (inactive)
12 | O=C1c2ccccc2C(=O)N1CCCCN(C(=O)c1ccco1)c1ccc(Cl)cc1 | 72.2% (inactive)
13 | NC(=O)N\N=C/C=C/C=C/c1ccc(F)cc1 | 72.2% (inactive)
14 | CNC(=S)N/N=C(\C)c1cccc(C(F)(F)F)c1 | 94.9% (inactive)
15 | Nc1ccc(C(=O)N/N=C2\CCCc3c2[nH]c2ccccc32)cc1 | 101% (inactive)
16 | CCC(=O)N(CC(=O)Nc1sc(C)c(C)c1C(N)=O)C1CCCC1 | 88.8% (inactive)
17 | COc1ccccc1CN1C[C@@H]2C[C@@H](c3ccc(C)c(C)c3)N3CCC[C@@]23C1=O | 70.3% (inactive)
18 | Cc1ccc(C(=O)N/C(=C\c2ccc(C(C)C)cc2)C(=O)NCCCN2CCOCC2)cc1 | 81.3% (inactive)
19 | CCCC(=O)Nc1ccc(-c2nc3cc(C)c(C)cc3o2)cc1 | 75.3% (inactive)
20 | Cc1cc2nc(-c3ccc(NC(=O)C(C)C)cc3)oc2cc1C | 81.2% (inactive)
21 | Cc1ccc(-c2nc3cc(N)ccc3o2)c(C)c1 | 95.1% (inactive)
22 | O=C(c1ccc(F)cc1Cl)N(c1ccccn1)C1CCCCC1 | 71.9% (inactive)

Row | Compound | viability
23 | c1csc(-c2nn3c(Cn4nnc5ccccc54)nnc3s2)c1 | 102% (inactive)
24 | Cn1c(NCc2cc(Br)ccc2O)nc2ccccc21 | 91.3% (inactive)
25 | COc1cc(C)c2occ(/C(C)=N\O)c2c1 | 98.9% (inactive)
26 | COc1cc(/C=C(\C#N)c2nc3ccccc3s2)ccc1OCC(=O)Nc1ccccc1 | 101% (inactive)
27 | O=C(Oc1ccc(-c2cnc3ccccc3n2)cc1)c1ccco1 | 95.7% (inactive)
28 | OCCC1CN(Cc2cccn2-c2nccs2)CCN1CCc1ccccc1 (stereo unspecified) | 76.8% (inactive)
29 | CS(=O)(=O)c1ccc(Cl)c(NC(=O)c2ccc3ccccc3c2)c1 | 110% (inactive)
30 | O=C(Nc1ccccn1)C1COc2ccccc2O1 (stereo unspecified) | 86% (inactive)
31 | CCOC(=O)c1c(NC(=O)C2COc3ccccc3O2)sc2c1CC(C)(C)NC2(C)C (stereo unspecified) | 84.5% (inactive)
32 | O=C(CCn1c(=O)c2ccccc2n(Cc2cc(=O)n3ccccc3n2)c1=O)NCc1ccco1 | 96.9% (inactive)
33 | NC(=O)COc1ccc2c3c(c(=O)oc2c1)CCCCC3 | 79.8% (inactive)
34 | CCOC(=O)c1c(C)oc2c1cc(O)c1ccccc12 | 74.8% (inactive)
35 | Cn1c2ccccc2c2cc([N+](=O)[O-])ccc21 | 85.2% (inactive)
36 | CC(=O)Cc1nsc(NC(=O)c2oc(-c3ccccc3Cl)cc2C)n1 | 73.8% (inactive)
37 | Cc1ccc(NC(=O)c2ccc(NS(=O)(=O)c3cccc4cccnc34)cc2)cc1 | 72.4% (inactive)
38 | Cn1c(=O)c2c3c(sc2n2cnnc12)CCC3 | 93.9% (inactive)
39 | Cc1ccc(S(=O)(=O)N2CCC(C(=O)OCC(=O)N3CCCC3=O)CC2)cc1C | 106% (inactive)
40 | O=C(N=Nc1c(O)[nH]c2ccc([N+](=O)[O-])cc12)c1ccccc1[N+](=O)[O-] | 74.4% (inactive)
41 | O=C(CNC(=O)c1ccco1)N=Nc1c(O)[nH]c2ccc([N+](=O)[O-])cc12 | 74.5% (inactive)
42 | COc1ccc(Cl)cc1NC(=O)C1(c2cccs2)CCOCC1 | 87.3% (inactive)
43 | COc1ccccc1CNC(=O)C1CCCN1S(=O)(=O)c1cccc2cccnc12 (stereo unspecified) | 85.4% (inactive)
44 | Cc1ccc(NC(=O)CN(C)S(=O)(=O)c2cccc3cccnc23)c(C)c1 | 87.6% (inactive)

Row | Compound | viability
45 | Cc1ccc(-c2csc3nc(C)n(N)c(=O)c23)o1 | 80% (inactive)
46 | C=C(C)C(=O)Nc1cccc(C2=NOC3(C2)C[C@@H](C(N)=O)N(C(=O)c2ccc(OC)cc2)C3)c1 (stereo partly specified) | 75.9% (inactive)
47 | CCOC(=O)c1ccc2[nH]c3c(c2c1)CN(C)CC3 | 105% (inactive)
48 | C/C(N)=C(/C#N)C(=O)COC(=O)c1cc2c(s1)CCCC2 | 113% (inactive)
49 | CNS(=O)(=O)c1ccc(OC)c(-c2nnc3c4ccccc4c(C)nn23)c1 | 107% (inactive)
50 | COc1ccc(C(C(=O)NC2CCCC2)N(C(=O)c2snc(C(N)=O)c2N)c2cc(C)ccc2OC)cc1OC (stereo unspecified) | 88.9% (inactive)
51 | C=C(C)Cn1c(N2CC(C)CC(C)C2)nc2c1c(=O)[nH]c(=O)n2C (stereo unspecified) | 99.3% (inactive)
52 | Brc1cccc(-c2nc(-c3ccncc3)no2)c1 | 82.8% (inactive)
53 | CC(C)(C)c1cc(NC(=O)c2cc(F)c(F)c(F)c2F)no1 | 76.3% (inactive)
54 | Cc1ccc(N2C=Nc3ccc(C)c4nc(C)cc2c34)cc1 | 73.6% (inactive)
55 | CC1(C)CC(=O)C2=C(C1)OC(N)=C(C#N)C2C#Cc1ccccc1 (stereo unspecified) | 102% (inactive)
56 | O=C(O)c1cc(-c2ccc(/C=C3\NC(=O)N(c4ccc(Cl)cc4)C3=O)o2)ccc1Cl | 87% (inactive)
57 | CC(=O)Oc1cc(OC(C)=O)c2c(C)cc(=O)oc2c1 | 82.4% (inactive)
58 | COc1cc(/C=N/O)cc(Br)c1OCc1cccc(Cl)c1 | 96.1% (inactive)
59 | COc1ccc(-n2c(SCC(=O)/C(C#N)=C(\C)N)nc3ccccc3c2=O)cc1OC | 99% (inactive)
60 | Cc1ccc(-n2c(=O)c3sccc3n(Cc3cc(=O)n4ccccc4n3)c2=O)cc1 | 94.5% (inactive)
61 | Nc1ccc(Sc2cc(Cl)nc(N)n2)cc1 | 104% (inactive)
62 | CCC(=O)Nc1ccc(C(=O)OCC(=O)c2ccc(C)c([N+](=O)[O-])c2)cc1 | 76.5% (inactive)
63 | Cc1ccc(OCC(=O)Nc2c[nH]c(=O)[nH]c2=O)cc1C | 87.6% (inactive)
64 | COc1ccc(C(=O)N2CC(c3ccc(Cl)cc3)CC2=O)cc1 (stereo unspecified) | 80.7% (inactive)
65 | CCn1c2ccccc2c2cc(NC(=O)C(=O)NCC3CCCO3)ccc21 (stereo unspecified) | 77.6% (inactive)
66 | CSc1nc(C)c(C(=O)Nc2ccccc2)c(-c2ccco2)c1C#N | 88.8% (inactive)

Row | Compound | viability
67 | Cn1c(=NC(=O)c2ccco2)sc2ccccc21 | 101% (inactive)
68 | Cc1ccc(C(=O)OCC(=O)c2c[nH]c3ccccc23)cc1NC(=O)c1ccco1 | 84% (inactive)
69 | CC[C@@]12C(=O)N(c3ccc(OC)cc3)C(=O)N1[C@H](c1ccc(Cl)cc1)[C@@H]1C(=O)N(C3CCCCC3)C(=O)[C@@H]12 | 83.2% (inactive)
70 | CCOC(=O)c1sc2nc(COC(=O)c3c(F)cccc3F)[nH]c(=O)c2c1C | 81.5% (inactive)
71 | CCOC(=O)c1sc2nc(C)[nH]c(=O)c2c1C | 74.5% (inactive)
72 | Cc1nn(Cc2ccc(F)cc2)c(C)c1NC(=O)c1cnn2c1NC(c1ccccc1)CC2C(F)(F)F (stereo unspecified) | 89.7% (inactive)
73 | CCN(c1cc(C)cc(C)c1)S(=O)(=O)c1nnc(NC(=O)C(C)C)s1 | 71.8% (inactive)
74 | Cc1ccc(S(=O)(=O)N2CCN(C)CC2)cc1-c1nnc2c3ccccc3c(C)nn12 | 90.2% (inactive)
75 | O=C(c1ccc(Br)o1)N1CCN(c2ccc3nnc(-c4ccccc4)n3n2)CC1 | 79.8% (inactive)
76 | COc1ccc(C(=O)O/N=C2\C(=O)N(C)c3ccccc32)cc1 | 95.8% (inactive)
77 | N#Cc1cc(Cl)c(N2CCOCC2)cc1C#N | 79.7% (inactive)
78 | O=C(O)CSc1cn(Cc2ccccc2)c2ccccc12 | 94% (inactive)
79 | CC1CCN(C(=O)Cn2c(=O)n(-c3ccc(F)cc3)c(=O)c3sccc32)CC1 | 115% (inactive)
80 | O=C(Nc1cc(Cl)cc(Cl)c1)c1ccc(Cn2c(=O)[nH]c3ccsc3c2=O)cc1 | 102% (inactive)
81 | COc1ccc(S(=O)(=O)NC(C)(C)C)cc1-c1nnc2c3ccccc3c(C)nn12 | 119% (inactive)
82 | O=C1c2cccnc2C(Nc2ccc(Cl)cc2)N1Cc1cccs1 (stereo unspecified) | 103% (inactive)
83 | O=C(Nc1ccc2c(c1)CCC2)c1ccc(F)cc1 | 89.2% (inactive)
84 | Cn1ncc(Cl)c1C(=O)Nc1ccc(Cl)cn1 | 80% (inactive)
85 | COc1ccccc1C(=O)NCCNc1nc2cc(C)cc(C)c2cc1C#N | 83.7% (inactive)
86 | CN(C)c1ccc(C2CC(c3cccc(NS(C)(=O)=O)c3)=NN2C(=O)c2ccccc2)cc1 (stereo unspecified) | 75.5% (inactive)
87 | CCc1cccc2c(C(=O)COC(=O)c3ccccc3)c[nH]c12 | 95.7% (inactive)
88 | CCc1nn(CCCC(=O)NCc2ccccc2Br)c(=O)c2cc3occc3n12 | 94.9% (inactive)

Row | Compound | viability
89 | Cc1ccc(CNc2ccc([N+](=O)[O-])cc2C(N)=O)cc1 | 71.8% (inactive)
90 | CC(C)Cc1nc2n[nH]c(N)c2c2c1CCC2 | 81.1% (inactive)
91 | COc1ccc(CN2C(=O)c3cccnc3C2Nc2cc(Cl)c(OC)cc2OC)cc1 (stereo unspecified) | 97.6% (inactive)
92 | CC(Oc1ccccc1F)C(=O)Nc1ccc2ccccc2c1 (stereo unspecified) | 88.9% (inactive)
93 | COc1cc(OC)cc(C(=O)NCCNc2nc3cc(C)cc(C)c3cc2C#N)c1 | 81.1% (inactive)
94 | O=C1c2cccnc2C(Nc2ccccc2)N1Cc1ccco1 (stereo unspecified) | 130% (inactive)
95 | Cc1cc(C)c2c(c1)c(C)cc1nnc(SCC(=O)NCc3ccco3)n12 | 92.6% (inactive)
96 | CS(=O)(=O)N1CCC(Oc2ccccc2C(=O)N2CCN(CC3CC3)CC2)CC1 | 83% (inactive)
97 | COc1ccc(NC2c3ccccc3C(=O)N2Cc2ccccc2Cl)cc1OC (stereo unspecified) | 72.8% (inactive)
98 | COc1cc(NC2c3ccccc3C(=O)N2Cc2ccc3c(c2)OCO3)cc(OC)c1OC (stereo unspecified) | 101% (inactive)
99 | CCN(CC)S(=O)(=O)c1cc(C(=O)c2nccn2C)ccc1Cl | 73% (inactive)
100 | Cc1ccc(C2C3CSCC=C3C(C#N)=C(N)C2(C#N)C#N)cc1 (stereo unspecified) | 73% (inactive)
101 | O=C(CSc1ccc2ccccc2c1)NC1CCCc2ccccc21 (stereo unspecified) | 104% (inactive)
102 | CCC1CCc2c(sc(NC(C)=O)c2C#N)C1 (stereo unspecified) | 72.8% (inactive)
103 | COCCNC(=S)N1CCc2cc(OC)c(OC)cc2C1COc1cc(C)cc(C)c1 (stereo unspecified) | 89.2% (inactive)
104 | Cc1c(-c2ccccc2)c(=O)oc2ccc(O)cc12 | 102% (inactive)
105 | O=C(CCCn1c(=O)c2sccc2n(Cc2cc(=O)n3ccccc3n2)c1=O)NCc1ccco1 | 105% (inactive)
106 | O=C(CCn1c(=O)c2sccc2n(Cc2cc(=O)n3ccccc3n2)c1=O)NCc1ccco1 | 90.2% (inactive)

From PubChem BioAssay AID2410 (Southern Research Specialized Biocontainment Screening …, 2010)
